# From article PMC7862700, “An all-to-all approach to the identification of sequence-specific readers for epigenetic DNA modifications on cytosine”
# Tests used:
# Assay in all cases: DAPPL (digital affinity profiling via proximity ligation, sequencing); 10 mM Tris-HCl pH 7.5, 50 mM NaCl, 1 mM DTT, 4% glycerol, room temperature, 30 min; GST-TFs on glutathione beads, 16-mer random dsDNA library, 0.1% formaldehyde crosslink after washing; high values mean tight binding
# FLI1 = target: T1, FLI1 (Homo sapiens, UniProt Q01543 1-452); details: protein: recombinant; tags: N-terminal GST; dsDNA, one strand shown
# T1 sequence: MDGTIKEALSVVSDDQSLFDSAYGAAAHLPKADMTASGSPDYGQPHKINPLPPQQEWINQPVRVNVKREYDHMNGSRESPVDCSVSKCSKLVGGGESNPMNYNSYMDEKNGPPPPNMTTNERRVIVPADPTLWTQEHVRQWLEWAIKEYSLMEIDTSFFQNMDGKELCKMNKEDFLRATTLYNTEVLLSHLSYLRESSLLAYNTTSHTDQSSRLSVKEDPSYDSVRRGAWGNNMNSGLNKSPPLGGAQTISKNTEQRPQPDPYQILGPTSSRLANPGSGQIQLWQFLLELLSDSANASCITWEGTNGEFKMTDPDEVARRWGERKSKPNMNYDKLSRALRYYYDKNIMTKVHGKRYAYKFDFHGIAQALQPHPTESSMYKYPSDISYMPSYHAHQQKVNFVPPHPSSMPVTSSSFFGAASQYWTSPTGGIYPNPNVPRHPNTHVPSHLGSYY
# In short: (§1)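 Human transcription factors were made in yeast as GST fusions, captured on glutathione beads and barcoded with DNA. With a tag-only sample included, the pool was incubated with 200 nmole of a random double-stranded 16-mer DNA library in Tris/NaCl/DTT/glycerol buffer at room temperature for 30 min, then crosslinked with 0.1% formaldehyde after washing, ligated by proximity, amplified and sequenced. For binding signal, each hexamer's read frequency for a factor is divided by its frequency for the tag-only sample.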
# ELK1 = target: T2, ELK1 (Homo sapiens, UniProt P19419 1-428); details: protein: recombinant; tags: N-terminal GST; dsDNA, one strand shown
# T2 sequence: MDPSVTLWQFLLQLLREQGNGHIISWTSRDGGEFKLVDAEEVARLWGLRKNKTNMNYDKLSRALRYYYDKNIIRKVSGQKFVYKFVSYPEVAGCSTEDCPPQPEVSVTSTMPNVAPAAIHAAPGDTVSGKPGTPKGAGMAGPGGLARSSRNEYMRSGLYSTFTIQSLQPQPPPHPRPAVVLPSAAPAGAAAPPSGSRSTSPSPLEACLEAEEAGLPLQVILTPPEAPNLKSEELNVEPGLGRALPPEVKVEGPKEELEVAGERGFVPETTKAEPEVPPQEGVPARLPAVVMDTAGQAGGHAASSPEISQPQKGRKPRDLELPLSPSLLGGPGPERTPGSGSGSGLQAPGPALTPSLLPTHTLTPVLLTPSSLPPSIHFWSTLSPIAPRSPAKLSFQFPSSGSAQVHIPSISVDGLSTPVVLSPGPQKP
# In short: as §1
# GABPA = target: T3, GABPA (Homo sapiens, UniProt Q06546 1-454); details: protein: recombinant; tags: N-terminal GST; dsDNA, one strand shown
# T3 sequence: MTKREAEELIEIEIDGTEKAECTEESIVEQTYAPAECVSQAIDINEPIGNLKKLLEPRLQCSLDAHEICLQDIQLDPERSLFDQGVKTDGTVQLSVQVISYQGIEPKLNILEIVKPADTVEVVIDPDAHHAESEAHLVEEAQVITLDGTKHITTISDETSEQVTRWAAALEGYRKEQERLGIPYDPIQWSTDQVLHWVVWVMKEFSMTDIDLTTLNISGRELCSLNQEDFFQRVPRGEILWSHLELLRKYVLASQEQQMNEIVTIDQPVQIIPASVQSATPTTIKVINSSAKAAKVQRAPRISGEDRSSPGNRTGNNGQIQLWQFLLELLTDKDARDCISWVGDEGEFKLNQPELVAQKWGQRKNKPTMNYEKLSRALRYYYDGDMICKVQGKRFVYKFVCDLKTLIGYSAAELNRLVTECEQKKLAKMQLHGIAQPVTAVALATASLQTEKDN
# In short: as §1
# ERG = target: T4, ERG (Homo sapiens, UniProt P11308 1-479); details: protein: recombinant; tags: N-terminal GST; dsDNA, one strand shown
# T4 sequence: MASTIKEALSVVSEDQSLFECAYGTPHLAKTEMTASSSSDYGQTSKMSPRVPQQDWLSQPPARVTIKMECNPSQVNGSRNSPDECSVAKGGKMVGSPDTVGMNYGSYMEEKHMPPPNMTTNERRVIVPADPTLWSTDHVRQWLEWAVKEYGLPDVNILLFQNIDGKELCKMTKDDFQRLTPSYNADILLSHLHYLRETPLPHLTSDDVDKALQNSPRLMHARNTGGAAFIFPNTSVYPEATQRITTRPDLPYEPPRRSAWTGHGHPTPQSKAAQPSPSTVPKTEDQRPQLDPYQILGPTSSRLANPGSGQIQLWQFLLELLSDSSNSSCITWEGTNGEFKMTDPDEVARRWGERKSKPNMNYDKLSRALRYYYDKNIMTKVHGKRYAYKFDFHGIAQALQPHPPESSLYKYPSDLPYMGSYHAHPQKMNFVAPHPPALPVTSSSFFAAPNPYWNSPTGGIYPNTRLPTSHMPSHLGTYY
# In short: as §1
# ELF1 = ELF1 (Homo sapiens, UniProt P32519 1-619); details: protein: recombinant; tags: N-terminal GST; dsDNA, one strand shown
# Sequence of ELF1 (P32519 whole entry): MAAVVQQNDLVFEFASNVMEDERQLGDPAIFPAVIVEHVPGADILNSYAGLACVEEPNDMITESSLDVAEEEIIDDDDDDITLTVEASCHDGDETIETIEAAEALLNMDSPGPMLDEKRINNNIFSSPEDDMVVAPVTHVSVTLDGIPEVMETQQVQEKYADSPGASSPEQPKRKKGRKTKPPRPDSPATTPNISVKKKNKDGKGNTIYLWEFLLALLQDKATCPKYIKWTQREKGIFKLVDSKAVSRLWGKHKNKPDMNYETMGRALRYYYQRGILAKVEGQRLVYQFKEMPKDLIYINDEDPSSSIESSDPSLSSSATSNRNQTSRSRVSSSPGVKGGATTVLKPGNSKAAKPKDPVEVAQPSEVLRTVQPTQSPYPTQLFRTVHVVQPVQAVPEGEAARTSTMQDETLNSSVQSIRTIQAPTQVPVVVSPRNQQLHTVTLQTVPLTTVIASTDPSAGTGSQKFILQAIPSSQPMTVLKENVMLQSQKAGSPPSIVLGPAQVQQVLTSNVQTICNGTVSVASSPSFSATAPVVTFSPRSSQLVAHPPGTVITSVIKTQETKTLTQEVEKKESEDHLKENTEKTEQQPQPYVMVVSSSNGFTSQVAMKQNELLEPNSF
# In short: as §1
# EHF = target: T5, EHF (Homo sapiens, UniProt Q9NZC4 1-300); details: protein: recombinant; tags: N-terminal GST; dsDNA, one strand shown
# T5 sequence: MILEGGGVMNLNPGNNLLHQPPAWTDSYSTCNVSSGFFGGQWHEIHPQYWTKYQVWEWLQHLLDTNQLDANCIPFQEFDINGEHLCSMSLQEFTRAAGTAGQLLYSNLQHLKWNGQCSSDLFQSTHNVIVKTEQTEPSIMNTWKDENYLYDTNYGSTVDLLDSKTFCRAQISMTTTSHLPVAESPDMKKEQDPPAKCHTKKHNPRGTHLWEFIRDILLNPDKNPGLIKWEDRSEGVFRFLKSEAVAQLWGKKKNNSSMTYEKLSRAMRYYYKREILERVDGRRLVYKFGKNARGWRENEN
# In short: as §1
# SPI1 = SPI1 (Homo sapiens, UniProt P17947 1-270); details: protein: recombinant; tags: N-terminal GST; dsDNA, one strand shown
# In short: as §1
# SPIB = SPIB (Homo sapiens, UniProt Q01892 1-262); details: protein: recombinant; tags: N-terminal GST; dsDNA, one strand shown
# Sequence of SPIB (Q01892 whole entry): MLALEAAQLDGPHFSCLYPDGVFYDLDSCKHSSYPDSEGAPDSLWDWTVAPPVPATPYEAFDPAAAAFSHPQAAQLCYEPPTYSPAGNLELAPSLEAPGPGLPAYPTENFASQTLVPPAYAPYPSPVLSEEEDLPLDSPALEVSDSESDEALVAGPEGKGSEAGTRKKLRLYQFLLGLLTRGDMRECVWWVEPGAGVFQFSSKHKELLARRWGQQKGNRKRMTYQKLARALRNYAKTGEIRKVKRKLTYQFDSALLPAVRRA
# In short: as §1
# ELK3 = target: T6, ELK3 (Homo sapiens, UniProt P41970 1-407); details: protein: recombinant; tags: N-terminal GST; dsDNA, one strand shown
# T6 sequence: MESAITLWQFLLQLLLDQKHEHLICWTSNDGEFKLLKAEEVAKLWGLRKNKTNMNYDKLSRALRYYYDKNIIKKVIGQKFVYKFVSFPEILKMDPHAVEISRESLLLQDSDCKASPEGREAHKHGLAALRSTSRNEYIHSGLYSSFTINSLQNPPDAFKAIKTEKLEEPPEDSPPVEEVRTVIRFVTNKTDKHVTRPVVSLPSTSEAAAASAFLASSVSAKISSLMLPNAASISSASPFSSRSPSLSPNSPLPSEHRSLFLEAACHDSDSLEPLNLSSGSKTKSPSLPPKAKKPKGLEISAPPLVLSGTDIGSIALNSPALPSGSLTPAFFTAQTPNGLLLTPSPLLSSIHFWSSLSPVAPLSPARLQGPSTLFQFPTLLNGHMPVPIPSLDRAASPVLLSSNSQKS
# In short: as §1
# FEV = target: T7, FEV (Homo sapiens, UniProt Q99581 1-238); details: protein: recombinant; tags: N-terminal GST; dsDNA, one strand shown
# T7 sequence: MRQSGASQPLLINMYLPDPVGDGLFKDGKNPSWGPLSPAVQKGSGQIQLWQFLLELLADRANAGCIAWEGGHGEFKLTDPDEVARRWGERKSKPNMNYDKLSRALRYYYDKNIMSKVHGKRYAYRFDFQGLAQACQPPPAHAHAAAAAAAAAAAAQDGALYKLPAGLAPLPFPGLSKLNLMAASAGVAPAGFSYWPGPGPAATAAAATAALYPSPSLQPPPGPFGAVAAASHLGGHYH
# In short: as §1
# ETV5 = ETV5 (Homo sapiens, UniProt P41161 1-510); details: protein: recombinant; tags: N-terminal GST; dsDNA, one strand shown
# Sequence of ETV5 (P41161 whole entry): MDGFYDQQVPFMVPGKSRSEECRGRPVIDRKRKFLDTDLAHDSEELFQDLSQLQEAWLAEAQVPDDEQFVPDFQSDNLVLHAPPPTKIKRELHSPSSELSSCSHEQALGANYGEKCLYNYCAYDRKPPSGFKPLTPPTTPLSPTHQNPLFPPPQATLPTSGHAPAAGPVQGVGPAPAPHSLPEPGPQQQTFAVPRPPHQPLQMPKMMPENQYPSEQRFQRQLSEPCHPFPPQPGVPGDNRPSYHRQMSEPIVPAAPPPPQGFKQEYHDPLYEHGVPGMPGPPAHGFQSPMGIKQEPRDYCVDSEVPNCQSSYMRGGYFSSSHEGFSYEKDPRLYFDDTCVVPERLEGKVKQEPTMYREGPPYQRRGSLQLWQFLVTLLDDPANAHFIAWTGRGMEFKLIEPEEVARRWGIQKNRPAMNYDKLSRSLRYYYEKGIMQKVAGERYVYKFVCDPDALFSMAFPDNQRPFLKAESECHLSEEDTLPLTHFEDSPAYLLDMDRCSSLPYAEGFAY
# In short: as §1
# HSF1 = HSF1 (Homo sapiens, UniProt Q00613 1-529); details: protein: recombinant; tags: N-terminal GST; chain copies: 3; dsDNA, one strand shown
# Sequence of HSF1 (Q00613 whole entry): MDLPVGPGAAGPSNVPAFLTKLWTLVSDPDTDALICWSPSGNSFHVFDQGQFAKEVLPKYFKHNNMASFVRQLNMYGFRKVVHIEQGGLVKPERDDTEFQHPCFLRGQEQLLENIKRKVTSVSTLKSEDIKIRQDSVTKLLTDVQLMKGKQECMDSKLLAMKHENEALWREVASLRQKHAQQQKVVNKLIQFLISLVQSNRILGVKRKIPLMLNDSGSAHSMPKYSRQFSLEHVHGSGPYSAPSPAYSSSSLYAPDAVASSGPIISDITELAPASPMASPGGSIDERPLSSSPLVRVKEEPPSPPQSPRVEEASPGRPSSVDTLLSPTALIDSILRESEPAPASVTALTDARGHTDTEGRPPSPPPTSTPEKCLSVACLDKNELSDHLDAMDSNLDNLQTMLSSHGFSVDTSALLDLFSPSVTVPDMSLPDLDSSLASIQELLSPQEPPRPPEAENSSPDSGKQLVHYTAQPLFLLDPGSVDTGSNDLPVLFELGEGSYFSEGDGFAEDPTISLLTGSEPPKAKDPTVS
# In short: as §1
# SPIC = target: T8, SPIC (Homo sapiens, UniProt Q8N5J4 1-248); details: protein: recombinant; tags: N-terminal GST; dsDNA, one strand shown
# T8 sequence: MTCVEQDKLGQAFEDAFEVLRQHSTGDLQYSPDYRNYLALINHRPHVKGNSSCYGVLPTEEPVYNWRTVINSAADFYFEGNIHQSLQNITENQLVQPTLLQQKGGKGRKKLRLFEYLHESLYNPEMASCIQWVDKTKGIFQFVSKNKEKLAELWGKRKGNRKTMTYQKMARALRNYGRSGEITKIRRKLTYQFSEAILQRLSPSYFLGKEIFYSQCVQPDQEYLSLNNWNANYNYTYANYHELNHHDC
# In short: as §1
# ELF4 = ELF4 (Homo sapiens, UniProt Q99607 1-663); details: protein: recombinant; tags: N-terminal GST; dsDNA, one strand shown
# Sequence of ELF4 (Q99607 whole entry): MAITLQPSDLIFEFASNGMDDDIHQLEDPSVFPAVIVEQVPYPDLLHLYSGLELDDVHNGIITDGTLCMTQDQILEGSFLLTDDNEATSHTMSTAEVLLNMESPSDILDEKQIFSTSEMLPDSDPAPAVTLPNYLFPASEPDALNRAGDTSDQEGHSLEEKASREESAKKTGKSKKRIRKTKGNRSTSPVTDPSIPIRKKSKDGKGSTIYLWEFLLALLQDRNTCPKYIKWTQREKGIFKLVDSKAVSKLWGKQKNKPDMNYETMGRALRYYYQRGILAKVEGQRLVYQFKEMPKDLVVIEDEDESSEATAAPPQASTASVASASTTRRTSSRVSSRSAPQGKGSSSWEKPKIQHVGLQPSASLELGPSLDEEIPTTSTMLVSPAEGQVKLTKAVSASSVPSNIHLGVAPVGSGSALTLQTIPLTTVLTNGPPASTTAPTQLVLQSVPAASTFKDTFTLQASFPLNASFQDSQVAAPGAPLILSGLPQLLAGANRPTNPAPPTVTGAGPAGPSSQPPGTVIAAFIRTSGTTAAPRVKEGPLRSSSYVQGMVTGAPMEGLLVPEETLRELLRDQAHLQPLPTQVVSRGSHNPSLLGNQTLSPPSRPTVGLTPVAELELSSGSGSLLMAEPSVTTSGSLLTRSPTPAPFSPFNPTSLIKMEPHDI
# In short: as §1
# ELK4 = target: T9, ELK4 (Homo sapiens, UniProt P28324-2 1-405); details: protein: recombinant; tags: N-terminal GST; dsDNA, one strand shown
# T9 sequence: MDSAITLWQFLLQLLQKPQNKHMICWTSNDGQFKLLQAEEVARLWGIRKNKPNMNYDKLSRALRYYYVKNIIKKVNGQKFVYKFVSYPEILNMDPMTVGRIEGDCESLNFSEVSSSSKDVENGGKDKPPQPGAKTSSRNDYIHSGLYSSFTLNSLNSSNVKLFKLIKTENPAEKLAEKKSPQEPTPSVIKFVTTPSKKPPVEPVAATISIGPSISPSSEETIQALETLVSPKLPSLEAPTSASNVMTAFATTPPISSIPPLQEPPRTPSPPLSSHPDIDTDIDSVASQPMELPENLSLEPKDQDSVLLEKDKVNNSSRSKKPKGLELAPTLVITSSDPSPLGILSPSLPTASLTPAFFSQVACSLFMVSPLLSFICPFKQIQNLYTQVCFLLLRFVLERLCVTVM
# In short: as §1
# ETV2 = target: T10, ETV2 (Homo sapiens, UniProt O00321 1-342); details: protein: recombinant; tags: N-terminal GST; dsDNA, one strand shown
# T10 sequence: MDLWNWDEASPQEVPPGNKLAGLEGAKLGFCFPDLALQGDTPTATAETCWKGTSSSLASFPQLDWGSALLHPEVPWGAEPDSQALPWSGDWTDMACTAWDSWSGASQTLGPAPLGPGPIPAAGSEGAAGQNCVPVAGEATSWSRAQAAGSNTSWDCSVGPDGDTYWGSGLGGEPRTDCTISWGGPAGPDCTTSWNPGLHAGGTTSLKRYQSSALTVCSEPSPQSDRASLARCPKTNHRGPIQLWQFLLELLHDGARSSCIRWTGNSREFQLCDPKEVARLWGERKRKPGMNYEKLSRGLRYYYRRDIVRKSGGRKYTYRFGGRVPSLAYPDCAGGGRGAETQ
# In short: as §1
# ELF3 = target: T11, ELF3 (Homo sapiens, UniProt P78545 1-371); details: protein: recombinant; tags: N-terminal GST; dsDNA, one strand shown
# T11 sequence: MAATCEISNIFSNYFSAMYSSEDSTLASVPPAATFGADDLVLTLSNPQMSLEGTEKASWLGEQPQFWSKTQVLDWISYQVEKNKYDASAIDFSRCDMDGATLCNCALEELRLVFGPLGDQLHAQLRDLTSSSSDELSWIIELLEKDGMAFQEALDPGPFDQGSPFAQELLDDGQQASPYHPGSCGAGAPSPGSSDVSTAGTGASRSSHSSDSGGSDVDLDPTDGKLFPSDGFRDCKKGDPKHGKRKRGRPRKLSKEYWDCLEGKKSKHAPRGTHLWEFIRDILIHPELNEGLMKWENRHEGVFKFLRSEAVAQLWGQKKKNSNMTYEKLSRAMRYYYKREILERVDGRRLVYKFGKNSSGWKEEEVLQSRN
# In short: as §1
# CRX = CRX (Homo sapiens, UniProt O43186 1-299); details: protein: recombinant; tags: N-terminal GST; dsDNA, one strand shown
# Sequence of CRX (O43186 whole entry): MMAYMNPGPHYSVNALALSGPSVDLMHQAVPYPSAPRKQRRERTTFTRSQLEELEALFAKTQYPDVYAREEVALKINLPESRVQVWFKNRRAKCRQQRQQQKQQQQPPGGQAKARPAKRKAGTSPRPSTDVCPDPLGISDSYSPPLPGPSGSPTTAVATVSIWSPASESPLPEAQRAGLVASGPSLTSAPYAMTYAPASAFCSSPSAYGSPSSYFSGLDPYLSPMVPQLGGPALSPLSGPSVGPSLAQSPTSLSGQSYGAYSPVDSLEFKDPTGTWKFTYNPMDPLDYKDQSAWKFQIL
# In short: as §1
# ETV1 = ETV1 (Homo sapiens, UniProt P50549 1-477); details: protein: recombinant; tags: N-terminal GST; dsDNA, one strand shown
# Sequence of ETV1 (P50549 whole entry): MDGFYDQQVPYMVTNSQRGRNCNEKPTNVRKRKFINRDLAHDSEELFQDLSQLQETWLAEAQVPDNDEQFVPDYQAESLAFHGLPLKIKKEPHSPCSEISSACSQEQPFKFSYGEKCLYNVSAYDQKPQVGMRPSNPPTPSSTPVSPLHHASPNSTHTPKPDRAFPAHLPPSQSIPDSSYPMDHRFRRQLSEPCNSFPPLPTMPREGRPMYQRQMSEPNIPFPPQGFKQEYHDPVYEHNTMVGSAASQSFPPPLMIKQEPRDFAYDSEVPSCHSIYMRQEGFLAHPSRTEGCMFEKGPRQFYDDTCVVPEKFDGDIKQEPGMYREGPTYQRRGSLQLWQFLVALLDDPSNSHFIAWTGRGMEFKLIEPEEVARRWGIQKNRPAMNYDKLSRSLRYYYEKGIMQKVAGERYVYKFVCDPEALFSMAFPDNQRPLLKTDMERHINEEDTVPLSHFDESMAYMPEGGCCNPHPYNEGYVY
# In short: as §1
sequence,measurement,setting,value
CAGGAT,binding signal,FLI1,"1.23 fold enrichment (6-mer frequency, TF over GST control)"
same,binding signal,ELK1,"1.16 fold enrichment (6-mer frequency, TF over GST control)"
same,binding signal,GABPA,"1.13 fold enrichment (6-mer frequency, TF over GST control)"
same,binding signal,ERG,"1.2 fold enrichment (6-mer frequency, TF over GST control)"
same,binding signal,ELF1,"1.14 fold enrichment (6-mer frequency, TF over GST control)"
same,binding signal,EHF,"1.19 fold enrichment (6-mer frequency, TF over GST control)"
same,binding signal,SPI1,"1.1 fold enrichment (6-mer frequency, TF over GST control)"
same,binding signal,SPIB,"1.29 fold enrichment (6-mer frequency, TF over GST control)"
same,binding signal,ELK3,"1.04 fold enrichment (6-mer frequency, TF over GST control)"
same,binding signal,FEV,"1.27 fold enrichment (6-mer frequency, TF over GST control)"
same,binding signal,ETV5,"1.19 fold enrichment (6-mer frequency, TF over GST control)"
same,binding signal,HSF1,"1.08 fold enrichment (6-mer frequency, TF over GST control)"
same,binding signal,SPIC,"1.04 fold enrichment (6-mer frequency, TF over GST control)"
same,binding signal,ELF4,"1.11 fold enrichment (6-mer frequency, TF over GST control)"
same,binding signal,ELK4,"1.23 fold enrichment (6-mer frequency, TF over GST control)"
same,binding signal,ETV2,"1.15 fold enrichment (6-mer frequency, TF over GST control)"
same,binding signal,ELF3,"1.12 fold enrichment (6-mer frequency, TF over GST control)"
same,binding signal,CRX,"1.35 fold enrichment (6-mer frequency, TF over GST control)"
same,binding signal,ETV1,"1.34 fold enrichment (6-mer frequency, TF over GST control)"
